Legend:
Experiment in all cases: PBM; 200 nM protein, PBS
Details in all cases: dsDNA, one strand shown
[1] = target: HOXB4 (Homo sapiens, UniProt P17483 148-234)
[2] = target: HOXB9 (Homo sapiens, UniProt P17482 171-250, T197M)
[3] = target: HOXA4 (Homo sapiens, UniProt Q00056 201-287, W262R)
[4] = target: HOXC9 (Homo sapiens, UniProt P31274 178-260, K195R)
[5] = target: HOXC10 (Homo sapiens, UniProt Q9NYD6 254-340)
[6] = target: ALX4 (Homo sapiens, UniProt Q9H161 200-286)
[7] = target: ALX4 (Homo sapiens, UniProt Q9H161 200-286, Q225E)
[8] = target: HOXA2 (Homo sapiens, UniProt O43364 129-215, R185T)
[9] = target: HOXA4 (Homo sapiens, UniProt Q00056 201-287, R217L)
[10] = target: HOXB9 (Homo sapiens, UniProt P17482 171-250)
[11] = target: HOXB4 (Homo sapiens, UniProt P17483 148-234, V174I)
[12] = target: HOXC9 (Homo sapiens, UniProt P31274 178-260)
[13] = target: HOXC9 (Homo sapiens, UniProt P31274 178-260, R193K)
[14] = target: HOXA2 (Homo sapiens, UniProt O43364 129-215, R185K)
[15] = target: HOXA4 (Homo sapiens, UniProt Q00056 201-287)
[16] = target: HOXB9 (Homo sapiens, UniProt P17482 171-250, R186Q)
[17] = target: HOXC9 (Homo sapiens, UniProt P31274 178-260, R222W)
[18] = target: HOXA2 (Homo sapiens, UniProt O43364 129-215, Y150S)
[19] = target: HOXA4 (Homo sapiens, UniProt Q00056 201-287, W262F)
[20] = target: HOXA2 (Homo sapiens, UniProt O43364 129-215)
Sequence of HOXA2 (Homo sapiens, UniProt O43364 129-215) (O43364 129-215): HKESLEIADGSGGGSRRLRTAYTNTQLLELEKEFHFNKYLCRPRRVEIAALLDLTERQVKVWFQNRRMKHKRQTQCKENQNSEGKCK

Sequence of HOXC9 (Homo sapiens, UniProt P31274 178-260, R222W) (P31274 178-260 R222W): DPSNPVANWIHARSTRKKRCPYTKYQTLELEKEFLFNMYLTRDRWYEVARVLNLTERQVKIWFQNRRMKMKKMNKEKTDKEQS
Sequence of HOXA2 (Homo sapiens, UniProt O43364 129-215, R185K) (O43364 129-215 R185K): as the sequence (O43364 129-215) above, with R57K counted along it
Sequence of ALX4 (Homo sapiens, UniProt Q9H161 200-286) (Q9H161 200-286): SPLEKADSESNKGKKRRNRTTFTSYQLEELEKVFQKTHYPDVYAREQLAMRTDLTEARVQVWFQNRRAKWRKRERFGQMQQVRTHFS
Sequence of HOXC9 (Homo sapiens, UniProt P31274 178-260) (P31274 178-260): as the sequence (P31274 178-260 R222W) above, with W45R counted along it
Sequence of HOXC9 (Homo sapiens, UniProt P31274 178-260, R193K) (P31274 178-260 R193K): as the sequence (P31274 178-260 R222W) above, with R16K, W45R counted along it
Sequence of ALX4 (Homo sapiens, UniProt Q9H161 200-286, Q225E) (Q9H161 200-286 Q225E): as the sequence (Q9H161 200-286) above, with Q26E counted along it
Sequence of HOXA2 (Homo sapiens, UniProt O43364 129-215, R185T) (O43364 129-215 R185T): as the sequence (O43364 129-215) above, with R57T counted along it
Sequence of HOXC10 (Q9NYD6 254-340): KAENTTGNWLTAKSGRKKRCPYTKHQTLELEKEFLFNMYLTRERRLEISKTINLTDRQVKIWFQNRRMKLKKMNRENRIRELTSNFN
Sequence of HOXC9 (Homo sapiens, UniProt P31274 178-260, K195R) (P31274 178-260 K195R): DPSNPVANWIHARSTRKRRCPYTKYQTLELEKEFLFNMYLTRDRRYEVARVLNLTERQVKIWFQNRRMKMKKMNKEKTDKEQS
Sequence of HOXB4 (Homo sapiens, UniProt P17483 148-234, V174I) (P17483 148-234 V174I): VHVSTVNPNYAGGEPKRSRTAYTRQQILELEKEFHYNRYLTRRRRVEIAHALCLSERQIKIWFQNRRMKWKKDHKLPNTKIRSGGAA
Sequence of HOXA4 (Homo sapiens, UniProt Q00056 201-287) (Q00056 201-287): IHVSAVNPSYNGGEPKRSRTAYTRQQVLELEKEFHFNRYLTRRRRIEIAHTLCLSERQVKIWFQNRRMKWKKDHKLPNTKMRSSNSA
Sequence of HOXA2 (Homo sapiens, UniProt O43364 129-215, Y150S) (O43364 129-215 Y150S): as the sequence (O43364 129-215) above, with Y22S counted along it
Sequence of HOXA4 (Homo sapiens, UniProt Q00056 201-287, R217L) (Q00056 201-287 R217L): as the sequence (Q00056 201-287) above, with R17L counted along it
Sequence of HOXA4 (Homo sapiens, UniProt Q00056 201-287, W262R) (Q00056 201-287 W262R): as the sequence (Q00056 201-287) above, with W62R counted along it
Sequence of HOXB9 (Homo sapiens, UniProt P17482 171-250) (P17482 171-250): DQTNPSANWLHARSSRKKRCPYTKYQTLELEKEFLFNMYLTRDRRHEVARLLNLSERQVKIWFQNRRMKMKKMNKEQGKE
Sequence of HOXB9 (Homo sapiens, UniProt P17482 171-250, R186Q) (P17482 171-250 R186Q): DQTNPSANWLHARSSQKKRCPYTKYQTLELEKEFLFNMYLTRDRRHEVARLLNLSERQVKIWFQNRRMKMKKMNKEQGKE
Sequence of HOXB4 (Homo sapiens, UniProt P17483 148-234) (P17483 148-234): as the sequence (P17483 148-234 V174I) above, with I27V counted along it
Sequence of HOXA4 (Homo sapiens, UniProt Q00056 201-287, W262F) (Q00056 201-287 W262F): as the sequence (Q00056 201-287) above, with W62F counted along it
Sequence of HOXB9 (Homo sapiens, UniProt P17482 171-250, T197M) (P17482 171-250 T197M): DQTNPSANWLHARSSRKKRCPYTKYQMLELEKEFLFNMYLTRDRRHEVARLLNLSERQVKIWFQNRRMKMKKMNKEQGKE

| Sequence | binding signal [1] | binding signal [2] | binding signal [3] | binding signal [4] | binding signal [5] | binding signal [6] | binding signal [7] | binding signal [8] | binding signal [9] | binding signal [10] | binding signal [11] | binding signal [12] | binding signal [13] | binding signal [14] | binding signal [15] | binding signal [16] | binding signal [17] | binding signal [18] | binding signal [19] | binding signal [20] |
| --- | --- | --- | --- | --- | --- | --- | --- | --- | --- | --- | --- | --- | --- | --- | --- | --- | --- | --- | --- | --- |
| GGTAATTA | 13.7 upbm affinity estimate (log intensity, higher = more binding, comparable within an allelic series) | 10.6 upbm affinity estimate (log intensity, higher = more binding, comparable within an allelic series) | 10.9 upbm affinity estimate (log intensity, higher = more binding, comparable within an allelic series) | 13.2 upbm affinity estimate (log intensity, higher = more binding, comparable within an allelic series) | 12.5 upbm affinity estimate (log intensity, higher = more binding, comparable within an allelic series) | 14.4 upbm affinity estimate (log intensity, higher = more binding, comparable within an allelic series) | 13.9 upbm affinity estimate (log intensity, higher = more binding, comparable within an allelic series) | 14.1 upbm affinity estimate (log intensity, higher = more binding, comparable within an allelic series) | 13.2 upbm affinity estimate (log intensity, higher = more binding, comparable within an allelic series) | 12.3 upbm affinity estimate (log intensity, higher = more binding, comparable within an allelic series) | 14.4 upbm affinity estimate (log intensity, higher = more binding, comparable within an allelic series) | 13.1 upbm affinity estimate (log intensity, higher = more binding, comparable within an allelic series) | 13.1 upbm affinity estimate (log intensity, higher = more binding, comparable within an allelic series) | 14.1 upbm affinity estimate (log intensity, higher = more binding, comparable within an allelic series) | 14.3 upbm affinity estimate (log intensity, higher = more binding, comparable within an allelic series) | 12.2 upbm affinity estimate (log intensity, higher = more binding, comparable within an allelic series) | 11 upbm affinity estimate (log intensity, higher = more binding, comparable within an allelic series) | 11 upbm affinity estimate (log intensity, higher = more binding, comparable within an allelic series) | 12.8 upbm affinity estimate (log intensity, higher = more binding, comparable within an allelic series) | 13.4 upbm affinity estimate (log intensity, higher = more binding, comparable within an allelic series) |
| GCTAATTA | 13.6 upbm affinity estimate (log intensity, higher = more binding, comparable within an allelic series) | 10.2 upbm affinity estimate (log intensity, higher = more binding, comparable within an allelic series) | 10.8 upbm affinity estimate (log intensity, higher = more binding, comparable within an allelic series) | 12.5 upbm affinity estimate (log intensity, higher = more binding, comparable within an allelic series) | – | 14.6 upbm affinity estimate (log intensity, higher = more binding, comparable within an allelic series) | 14.4 upbm affinity estimate (log intensity, higher = more binding, comparable within an allelic series) | 14.2 upbm affinity estimate (log intensity, higher = more binding, comparable within an allelic series) | 13 upbm affinity estimate (log intensity, higher = more binding, comparable within an allelic series) | 11.8 upbm affinity estimate (log intensity, higher = more binding, comparable within an allelic series) | 14.3 upbm affinity estimate (log intensity, higher = more binding, comparable within an allelic series) | 12.6 upbm affinity estimate (log intensity, higher = more binding, comparable within an allelic series) | 12.5 upbm affinity estimate (log intensity, higher = more binding, comparable within an allelic series) | 14.1 upbm affinity estimate (log intensity, higher = more binding, comparable within an allelic series) | 14.3 upbm affinity estimate (log intensity, higher = more binding, comparable within an allelic series) | 11.5 upbm affinity estimate (log intensity, higher = more binding, comparable within an allelic series) | 10.9 upbm affinity estimate (log intensity, higher = more binding, comparable within an allelic series) | 10.8 upbm affinity estimate (log intensity, higher = more binding, comparable within an allelic series) | 13 upbm affinity estimate (log intensity, higher = more binding, comparable within an allelic series) | 13.4 upbm affinity estimate (log intensity, higher = more binding, comparable within an allelic series) |
| CGTAATTA | 13.5 upbm affinity estimate (log intensity, higher = more binding, comparable within an allelic series) | 10.2 upbm affinity estimate (log intensity, higher = more binding, comparable within an allelic series) | 10.7 upbm affinity estimate (log intensity, higher = more binding, comparable within an allelic series) | 12.7 upbm affinity estimate (log intensity, higher = more binding, comparable within an allelic series) | 12.3 upbm affinity estimate (log intensity, higher = more binding, comparable within an allelic series) | 14.2 upbm affinity estimate (log intensity, higher = more binding, comparable within an allelic series) | 13.5 upbm affinity estimate (log intensity, higher = more binding, comparable within an allelic series) | 13.9 upbm affinity estimate (log intensity, higher = more binding, comparable within an allelic series) | 12.7 upbm affinity estimate (log intensity, higher = more binding, comparable within an allelic series) | 11.9 upbm affinity estimate (log intensity, higher = more binding, comparable within an allelic series) | 14.3 upbm affinity estimate (log intensity, higher = more binding, comparable within an allelic series) | 12.8 upbm affinity estimate (log intensity, higher = more binding, comparable within an allelic series) | 12.7 upbm affinity estimate (log intensity, higher = more binding, comparable within an allelic series) | 14 upbm affinity estimate (log intensity, higher = more binding, comparable within an allelic series) | 14.2 upbm affinity estimate (log intensity, higher = more binding, comparable within an allelic series) | 11.7 upbm affinity estimate (log intensity, higher = more binding, comparable within an allelic series) | 10.9 upbm affinity estimate (log intensity, higher = more binding, comparable within an allelic series) | 11 upbm affinity estimate (log intensity, higher = more binding, comparable within an allelic series) | 12.3 upbm affinity estimate (log intensity, higher = more binding, comparable within an allelic series) | 13.2 upbm affinity estimate (log intensity, higher = more binding, comparable within an allelic series) |
| ATAATTAC | 13.5 upbm affinity estimate (log intensity, higher = more binding, comparable within an allelic series) | 10.5 upbm affinity estimate (log intensity, higher = more binding, comparable within an allelic series) | 10.9 upbm affinity estimate (log intensity, higher = more binding, comparable within an allelic series) | 13 upbm affinity estimate (log intensity, higher = more binding, comparable within an allelic series) | 12.4 upbm affinity estimate (log intensity, higher = more binding, comparable within an allelic series) | 14 upbm affinity estimate (log intensity, higher = more binding, comparable within an allelic series) | 13.4 upbm affinity estimate (log intensity, higher = more binding, comparable within an allelic series) | 13.7 upbm affinity estimate (log intensity, higher = more binding, comparable within an allelic series) | 12.8 upbm affinity estimate (log intensity, higher = more binding, comparable within an allelic series) | 12.1 upbm affinity estimate (log intensity, higher = more binding, comparable within an allelic series) | 14.2 upbm affinity estimate (log intensity, higher = more binding, comparable within an allelic series) | 13 upbm affinity estimate (log intensity, higher = more binding, comparable within an allelic series) | 12.9 upbm affinity estimate (log intensity, higher = more binding, comparable within an allelic series) | 13.9 upbm affinity estimate (log intensity, higher = more binding, comparable within an allelic series) | 14.2 upbm affinity estimate (log intensity, higher = more binding, comparable within an allelic series) | 11.9 upbm affinity estimate (log intensity, higher = more binding, comparable within an allelic series) | 11.1 upbm affinity estimate (log intensity, higher = more binding, comparable within an allelic series) | 11.1 upbm affinity estimate (log intensity, higher = more binding, comparable within an allelic series) | 12.2 upbm affinity estimate (log intensity, higher = more binding, comparable within an allelic series) | 13.1 upbm affinity estimate (log intensity, higher = more binding, comparable within an allelic series) |
